Results on 15 compounds are retold here after PubChem BioAssay (NCI).

Among the test systems are SR leukemia; OVCAR-8 ovarian; OVCAR-5 ovarian; OVCAR-4 ovarian; SK-OV-3 ovarian; IGROV1 ovarian; OVCAR-3 ovarian; NCI/ADR-RES ovarian; HS 578T breast.
Common to all, as to experiment: NCI-60 one-dose screen, 48 h (100 = growth as untreated, 0 = no growth, -100 = all killed)
What all share (conditions): 10 µM unless noted

This is part of a sample that, as a whole, favours compounds with a hit. Of some 83,000 tested, about 20% had one in any assay.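 Single-dose data. Exposure time 48 hours. Values below 10 considered active.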 Unmarked numbers belong to inactive results. Calls of active or inactive are those of the source.

Consider `Cc1cc(I)nc2ccccc12`, for which the growth with SR leukemia is 107%; in the test with OVCAR-8 ovarian it was 107%; in the test with OVCAR-5 ovarian, 100%; in the test with OVCAR-4 ovarian, 112%; with SK-OV-3 ovarian, 109%; in the test with IGROV1 ovarian, 104%. The values for the growth in the test with OVCAR-3 ovarian and in the test on NCI/ADR-RES ovarian were 130% and 109%, respectively.
In the case of `CCC(=O)c1cc([N+](=O)[O-])c(Br)s1`, the growth with SR leukemia was -19.5% (active); in the test with OVCAR-8 ovarian, 91.4%; in the test with OVCAR-5 ovarian, 99%; in the test on OVCAR-4 ovarian, 109%; with SK-OV-3 ovarian it was 95.8%; with IGROV1 ovarian, 105%. The growth was 82.4% in the test on OVCAR-3 ovarian and 105% in the test on NCI/ADR-RES ovarian.
On to `C/C(=N\NC(=S)N1CC2CCC(CC2)C1)c1ccccn1`, for which the growth in the test with SR leukemia was -10.1% (active); in the test with OVCAR-8 ovarian it was 18.2%; with OVCAR-5 ovarian it was 24.5%; with OVCAR-4 ovarian, -41.2% (active); with SK-OV-3 ovarian it was 18.9%; in the test on IGROV1 ovarian, 5.07% (active). Also, the figures for the growth in the test with OVCAR-3 ovarian, in the test on HS 578T breast and in the test on NCI/ADR-RES ovarian were -17.7% (active), 16.3% and 12.6%, respectively.
With `S=c1[nH]c2cc(Cl)ccc2s1`, the growth in the test with SR leukemia was 106%; in the test with OVCAR-8 ovarian, 103%; in the test on OVCAR-5 ovarian it was 98.6%; in the test with OVCAR-4 ovarian, 106%; in the test on SK-OV-3 ovarian, 102%; in the test with IGROV1 ovarian, 105%. The figures for the growth in the test on OVCAR-3 ovarian and with NCI/ADR-RES ovarian were 102% and 105%, respectively.
Turning to `Cc1cc(C)c([I+]c2c(C)cc(C)cc2C)c(C)c1`, the growth is -49.1% (active) in the test with SR leukemia; -60.3% (active) with OVCAR-8 ovarian; -7.26% (active) in the test on OVCAR-5 ovarian; -44.8% (active) in the test on OVCAR-4 ovarian; -26.4% (active) in the test on SK-OV-3 ovarian; -47.6% (active) in the test with IGROV1 ovarian. Further, the figures for the growth in the test on OVCAR-3 ovarian, with HS 578T breast and in the test with NCI/ADR-RES ovarian were -44.9% (active), 20.5% and 78%, respectively.
On to `OC(c1cc2ccc(C(F)(F)F)cc2c2cc(C(F)(F)F)ccc12)C1CCCCN1` (centres undefined), for which the growth in the test with SR leukemia is -84.7% (active); with OVCAR-8 ovarian, -63.8% (active); in the test with OVCAR-4 ovarian, -100% (active); with SK-OV-3 ovarian it was -100% (active); with IGROV1 ovarian it was -83.9% (active); in the test with OVCAR-3 ovarian, -100% (active). For the same compound, the results for the growth with HS 578T breast and in the test with NCI/ADR-RES ovarian were -44.2% (active) and -84.6% (active), respectively.
Consider `Cc1ccc2cccc(OC(=O)Nc3cccc(C(F)(F)F)c3)c2n1`, for which the growth was 36.9% in the test on SR leukemia; 53.5% with OVCAR-8 ovarian; 83.7% in the test on OVCAR-5 ovarian; 73% in the test with OVCAR-4 ovarian; 108% with SK-OV-3 ovarian; 58.2% in the test with IGROV1 ovarian. In addition, the growth in the test on OVCAR-3 ovarian was 32.3%; in the test with HS 578T breast, 100%; with NCI/ADR-RES ovarian, 58.9%.
Take `Cc1cc2cccnc2c2ncccc12`: the growth in the test with SR leukemia was 6.21% (active); in the test with OVCAR-8 ovarian it was 13%; with OVCAR-5 ovarian, 45.6%; in the test with OVCAR-4 ovarian, 14.4%; in the test with SK-OV-3 ovarian it was 1.57% (active); in the test on IGROV1 ovarian, 29.1%. Also, the values for the growth in the test on OVCAR-3 ovarian, in the test on HS 578T breast and with NCI/ADR-RES ovarian were 33.8%, 61.3% and 11.2%, respectively.
As to `N#Cc1c2ccccc2nc2ccccc12`, the growth in the test on SR leukemia was 103%; in the test on OVCAR-8 ovarian, 93.9%; with OVCAR-4 ovarian, 83.2%; in the test with SK-OV-3 ovarian, 116%; with IGROV1 ovarian, 108%; with OVCAR-3 ovarian it was 110%. For the same compound, in the test on HS 578T breast, the growth is 103%.
In the case of `NNc1cccc([N+](=O)[O-])c1`, the growth is 35% with SR leukemia; 78% in the test with OVCAR-8 ovarian; 94.8% with OVCAR-5 ovarian; 107% in the test on OVCAR-4 ovarian; 83% in the test on IGROV1 ovarian; 100% in the test on OVCAR-3 ovarian. Further, the growth was 106% in the test with HS 578T breast and 76.3% in the test on NCI/ADR-RES ovarian.
For `O=C1C=Cc2ccccc2/C1=C/c1nc(-c2ccccc2)oc1O`, the growth in the test on SR leukemia was 91.1%; in the test with OVCAR-8 ovarian it was 94.7%; in the test with OVCAR-5 ovarian, 97.2%; in the test with OVCAR-4 ovarian, 85.2%; in the test with SK-OV-3 ovarian, 86.6%; in the test on IGROV1 ovarian, 71.8%. In addition, the growth with OVCAR-3 ovarian is 91.6%; in the test on HS 578T breast it was 102%; in the test with NCI/ADR-RES ovarian, 85.7%.
Turning to `O=C(/C=C/C(Cl)(Cl)Cl)Nc1ccc(Cl)cc1`, the growth was 40.1% in the test with SR leukemia; 115% with OVCAR-4 ovarian; 110% with SK-OV-3 ovarian; -76.5% (active) in the test on IGROV1 ovarian; 119% in the test on OVCAR-3 ovarian; 105% in the test on HS 578T breast. In addition, the growth in the test with NCI/ADR-RES ovarian is 95.5%.
As to `NNc1ccc(Cl)cc1Cl`, the growth with SR leukemia was 57.3%; in the test on OVCAR-8 ovarian, 52.7%; with OVCAR-5 ovarian it was 88.8%; with OVCAR-4 ovarian, 89.2%; in the test with SK-OV-3 ovarian, 69.7%; in the test with OVCAR-3 ovarian, 87.4%. Moreover, the values for the growth with HS 578T breast and in the test with NCI/ADR-RES ovarian were 84.1% and 53.5%, respectively.
`CN(C)c1ccc2cc3c(cc2c1)Oc1ccccc1N3.[Cl][Zn][Cl]`: the growth with SR leukemia is 12.5%; with OVCAR-8 ovarian it was 70.2%; in the test on OVCAR-4 ovarian, 64%; with SK-OV-3 ovarian, 106%; with IGROV1 ovarian it was 78.5%; in the test on OVCAR-3 ovarian it was 17.6%. The results for the growth in the test on HS 578T breast and in the test with NCI/ADR-RES ovarian were 106% and 86.2%, respectively.
As to `C1=C(c2ccccc2)c2ccccc2C1`, the growth was 93.6% with SR leukemia; 114% in the test on OVCAR-8 ovarian; 92% with OVCAR-5 ovarian; 105% in the test on OVCAR-4 ovarian; 109% with SK-OV-3 ovarian; 101% in the test on IGROV1 ovarian. The growth in the test on OVCAR-3 ovarian was 106%; in the test with HS 578T breast it was 95.2%; in the test with NCI/ADR-RES ovarian, 101%.
